# Screens from PubChem BioAssay.
# Hits are enriched below; roughly 3.8% of the tested compounds scored in any of these assays.
# ELG1 DNA repair: ELG1-dependent DNA repair inhibition; HEK293T ELG1-luciferase reporter, luminescence, 16 h; DNA damage induced by 5-fluorouridine; Potency, µM (series often up to 46.1 µM), usual class: inhibitors; actives 2.3% (n = 330,000); AID 504467; also: nearly all actives have a fitted effect of over 55% in size
#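 Luminescence from the luciferase reporter, measured 30 min after ONE-Glo reagent at room temperature, was the read-out. Beforehand, 2,000 cells per well were exposed for 16 hr at 37 °C to 5-fluorouridine together with compound or vehicle.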
# Nrf2 ARE act: activates Nrf2 signaling; Potency, µM (top dose mostly 46.1 µM), usual class: activators; AREc32 ARE-luciferase reporter (MCF7-derived line), luminescence, 24 h; actives 0.31% (n = 410,000); also: nearly all actives have a fitted effect of over 65% in size
#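 Quantitative high-throughput format: AREc32 reporter cells, 1000 per well, received compound by pin transfer and were incubated 24 hr at 37 deg C, 5% CO2, before Steady-Glo luminescence detection.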
# Nrf2 block: Nrf2 pathway inhibition; A549 ARE-Fluc reporter, luciferase luminescence, 18-24 h; Potency, µM (highest dose often 46 µM), actives largely listed as inhibitors; actives 2.1% (n = 360,000); AID 504444; also: nearly all actives have a fitted effect of over 60% in size
#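 Reporter: ARE-Fluc in A549. Exposure: 18-24 h, 37 °C, 5% CO2, 5% FBS OPTI-MEM. Readouts: fluorescent cytotoxicity (CellTiter-Fluor), then luminescent Nrf2 signal after BugLite.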
# IDH1 R132H inh: blocks human mutant IDH1 R132H enzyme; AID 602179; O75874; actives 0.093% (n = 390,000); IDH1-R132H enzyme, NADPH consumption, diaphorase/resazurin fluorescence; Potency, µM (titrated, usually from 76.6 µM), usual class: inhibitors; also: nearly all actives have a fitted effect of over 65% in size
# Target sequence (O75874 whole entry R132H, stated change not applied): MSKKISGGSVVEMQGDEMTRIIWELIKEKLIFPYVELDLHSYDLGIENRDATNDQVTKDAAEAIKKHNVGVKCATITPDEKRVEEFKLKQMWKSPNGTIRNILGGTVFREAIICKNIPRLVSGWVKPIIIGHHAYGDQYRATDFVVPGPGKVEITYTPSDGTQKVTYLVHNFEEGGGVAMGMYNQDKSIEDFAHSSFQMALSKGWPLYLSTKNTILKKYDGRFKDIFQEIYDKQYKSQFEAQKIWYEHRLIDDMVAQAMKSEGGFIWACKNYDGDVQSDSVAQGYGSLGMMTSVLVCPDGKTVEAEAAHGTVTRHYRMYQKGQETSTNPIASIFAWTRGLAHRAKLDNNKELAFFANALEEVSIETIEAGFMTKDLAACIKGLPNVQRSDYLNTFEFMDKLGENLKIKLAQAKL
#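 IDH1-R132H (0.5 ug/mL dispensed) in pH 7.5 Tris buffer was preincubated 30 min with compound, then given a substrate mix of 0.016 mM NADPH and 2 mM alpha-KG for 80 min at room temperature; remaining NADPH was read by diaphorase/resazurin fluorescence.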
# A549 tox: counter-screen for Nrf2 inhibitors: cytotoxicity in A549 cells; A549 ARE-Fluc cells, CellTiter-Fluor viability, 18-24 h; Potency, µM (series often up to 46 µM), most hits filed as inhibitors; actives 0.16% (n = 390,000)
#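 A549 ARE_Fluc cells in 5% FBS OPTI-MEM were exposed to compounds in concentration-response for 18-24 h at 37 deg C. Viability was read by CellTiter-Fluor fluorescence (Ex 405/Em 525) after 30 min, before the luciferase read.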
# Hits are given with their value; - = inactive; ? = inconclusive; . = no result shown; [ ] = another dose, or the depositor's remark. Calls follow the shape of the dose curve; as a rule, active = well fitted curve in the direction sought with a large enough effect; inconclusive = small, poorly fitted or top-dose-only effect, or another doubt; inactive = no such curve, though single readings can be large; an effect the other way counts as inactive or inconclusive.
SMILES,ELG1 DNA repair,Nrf2 ARE act,Nrf2 block,IDH1 R132H inh,A549 tox
Cc1ccc(/C=C2\SC(=S)N(CCCC(=O)N3CCOCC3)C2=O)cc1,13µM,-,?,-,-
COc1ccc(N(CC(=O)N2CCN(c3ccccc3)CC2)S(=O)(=O)c2c(C)nn(C)c2C)cc1,.,-,-,-,-
CN1CCN(C(=O)CCCN2C(=O)/C(=C/c3ccc(Cl)cc3)SC2=S)CC1,18µM,?,?,-,?
CC(=O)Oc1ccc2c(c1)OC(c1ccccc1)CC21CC(C)(C)NC(=S)N1 (stereo not drawn),-,-,-,-,-
O=C1CCCc2cc(S(=O)(=O)N3CCCC(C(=O)NCc4ccc(Cl)cc4)C3)ccc2N1 (stereo not drawn),.,-,?,-,-
COc1ccc(CNC(=O)CCc2c(C)nc3cc(-c4ccc(OC)cc4OC)nn3c2C)cc1,.,-,-,-,-
COc1ccc(NC(=O)Cc2ccc(C)cc2)cc1S(=O)(=O)N1CCCCC1,?,-,-,-,-
O=C(CCS(=O)(=O)c1nc(-c2cccs2)cc(C(F)(F)F)n1)Nc1ccc(OC(F)(F)F)cc1,.,?,-[9.27 µM],?,-
COc1cccc(N2CCN(C(=O)c3ccc(CS(=O)Cc4ccc(Cl)cc4)o3)CC2)c1 (stereo not drawn),21µM,-,?,-,-
c1ccc(-c2nc(N3CCCCCC3)c3ccccc3n2)nc1,2.6µM,-,.,-,?
CC(=O)Nc1cc[n+](C(C)C(=O)c2ccc(Cl)cc2)cc1 (stereo not drawn),-,-,-,-,-
Cc1noc(C)c1S(=O)(=O)N(C)C[C@H]1Oc2ccc(NC(=O)NC3CCCCC3)cc2C(=O)N([C@H](C)CO)C[C@@H]1C,-,-,-,-,-
CC(C)(C)OC(=O)N1CCN(c2ccc(CNC(=O)c3ccc(Cl)cc3)cc2)CC1,?,-,10µM,-,-
O=C(N/N=C/c1ccc(N2CCOCC2)cc1)c1ccccc1OCCOc1ccccc1,16µM,-,-,-,-
COc1ccc(N(CC(=O)NCCc2ccccc2)S(=O)(=O)c2ccccc2)c(OC)c1,.,-,?,-,-
COC(=O)c1sc(S(=O)(=O)NCc2cccs2)c(C(=O)OC)c1C,14.6µM,-,-,-,-[1.84 µM]
Cc1cc(NC(=O)CN(C)S(=O)(=O)c2ccc3c(c2)CCCC(=O)N3)ccc1Br,.,-,21µM,-,-
Cc1cccc2cc(CN(Cc3nnnn3Cc3ccco3)C3CCCC3)c3nnnn3c12,21µM,-,-,-,-
Cc1nc2ccc(NS(=O)(=O)c3ccc(F)c(F)c3)cc2s1,-,-,16.4µM,-,-
O=C(Nc1ccc2c(c1)CCC2)C1CCCN(c2ncccn2)C1 (stereo not drawn),?,-,.,-,-
Nc1nccc(/C=C/c2ccc(Cl)cc2)n1,?,?,?,-,-
O=C(CCc1nnc2n(Cc3ccc(F)cc3)c(=O)c3ccccc3n12)N1CCN(c2ccccn2)CC1,15µM,-,-,-,-
COc1ccccc1N1CCN(c2ncnc3c2nc2n3CCCC2)CC1,.,-,21µM,-,-
CCOC(=O)C1CCCN(C(=O)c2ccc3c(=O)n(CCOC)c(=S)[nH]c3c2)C1 (stereo not drawn),8.2µM,-,?,-,-
O=C(Nc1ccc(CN2CCOCC2)cc1)c1ccc(-c2cccc([N+](=O)[O-])c2)o1,13µM,-,-,-,-
SMILES,ELG1 DNA repair,Nrf2 ARE act,Nrf2 block,IDH1 R132H inh,A549 tox
C[C@H](CO)N1C[C@H](C)[C@@H](CN(C)C(=O)Nc2ccc(F)cc2)Oc2ncc(-c3ccc(F)cc3)cc2C1=O,.,-,.,-,.
O=C(NC(=S)N1CCN(c2nc(-c3ccccc3)cs2)CC1)c1cncc(Br)c1,?,-,23µM,-,-
CC(C)(C)OC(=O)N1CCC(NC(=O)c2[nH]cnc2C(=O)Nc2cccc(Cl)c2)CC1,18µM,-,?,-,?
N#Cc1nc(Nc2ccc3ccccc3c2)nc(NC2CCCC2)n1,.,.,-,.,-
COc1ccc(N2CC(NC(=O)/C=C\c3ccc4c(c3)OCO4)CC2=O)cc1 (stereo not drawn),.,-,.,-,-
O=C(c1ccc(C#Cc2ccccc2)o1)N1CCN(c2ccccn2)CC1,-,-,18µM,-,?
Cc1ccc(C)c(Nc2nn3c(=O)c4ccc(C(=O)NCc5cccs5)cc4nc3s2)c1,.,-,.,-,?
O=C(Nc1ccc(SC(F)F)cc1)c1ccc2c(=O)n3c(nc2c1)CCC3,?,-,5.8µM,-,?
Cc1cc(F)ccc1S(=O)(=O)N1CCC2(CC1)OCCN2S(=O)(=O)c1cccs1,?,-,12µM,-,-
CCc1cccc(CC)c1NC(=O)C(CC)n1nc(C)n2c(cc3cc(C)ccc32)c1=O (stereo not drawn),.,-,?,-,-
COc1ccc(NC(=O)c2c(NCc3ccc(N(C)C)cc3)sc3c2CCC3)cc1,.,-,.,-,-
c1ccc(-c2noc(-c3cccnc3)n2)cc1,.,3.16µM,?,-,-
COc1cccc(NCc2cccn2-c2nnc(N3CCC(C)CC3)s2)c1,.,-,?,-,-
COc1ccc(N(Cc2cccs2)C(=O)Nc2ccccc2)cc1,.,-,-,-,-
O=C1c2cccc3cccc(c23)C(=O)N1CCN1CCN(CC(O)COc2ccc3ccccc3c2)CC1 (stereo not drawn),9.2µM,-,-,-,-
CN1CCN(c2ccc(Nc3ccnc4cc(Cl)ccc34)cc2)CC1,-,-,?,-,6.5µM
Cc1ccc(C2=CC(c3ccccc3)n3ncnc3N2)cc1 (stereo not drawn),.,-,-,-,-
CCc1ccc(/C=C/C(=O)c2cc(Br)ccc(=O)c2O)cc1,-,?,7.3µM,-,?
CCOC(=O)Cn1c(=O)n(CC2CCCO2)c2nc(-c3ccc(CC)cc3)nc(C(N)=O)c21 (stereo not drawn),.,-,.,-,-
CCCc1cnc2c(c1SCC(=O)N1CCC(C)CC1)c(=O)n(C)c(=O)n2C,.,-,.,-,-
Cc1ccc(C)c(NC(=O)COC(=O)c2cccc3c2C(=O)c2ccccc2C3=O)c1,23µM,-,13µM,-,-
CC(=NNC(=S)Nc1cccc(C)c1)c1ccccn1,.,-,?,-,-
Cc1cc(C)c2c(=O)c3c(oc2c1)C(=O)N(Cc1ccc(F)cc1)C3c1cccc(O)c1 (stereo not drawn),.,-,?,.,?
Cc1nc(SCC(=O)NCC2COc3ccccc3O2)c2c(C)c(C)sc2n1 (stereo not drawn),-,-,20.6µM,-,-
CC(C)CC(=O)NC1(C(F)(F)F)C(=O)Nc2c1c(=O)[nH]c(=O)n2-c1ccccc1 (stereo not drawn),.,-,-,-,-
CC1=NOC(=O)/C1=C\c1ccc(-c2ccc(Cl)c(C(=O)O)c2)o1,-,-,-,-,-
O=C(COc1ccc(Cl)cc1)Nc1cccc(S(=O)(=O)NC2=NCCCCC2)c1,-,-,26µM,-,-
